# According to PubChem BioAssay (EPA / NIEHS):
# Inconclusive results are not listed. More than one record can exist for a structure, and the calls need not agree. Calls of active or inactive are those of the source. The calls were made as follows: active = hit-call score of the fitted dose curve at least 0.9, where 1 is the maximum; inconclusive = response in the unintended direction; inactive = score below 0.9.
# Legend:
# [1] = target: mouse Estrogen Receptor alpha (Era), Esr1 (gene 13982) (UniProt P19785); experiment: NVS_NR_mERa: NovaScreen (NVS) Nuclear Receptor Binding Assay for mouse Estrogen Receptor alpha (Era) (AID 2283378);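 also: hit means loss of bound radioligand signal relative to DMSO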
# mouse Estrogen Receptor alpha (Era), Esr1 (gene 13982), sequence (P19785 whole entry, looked up): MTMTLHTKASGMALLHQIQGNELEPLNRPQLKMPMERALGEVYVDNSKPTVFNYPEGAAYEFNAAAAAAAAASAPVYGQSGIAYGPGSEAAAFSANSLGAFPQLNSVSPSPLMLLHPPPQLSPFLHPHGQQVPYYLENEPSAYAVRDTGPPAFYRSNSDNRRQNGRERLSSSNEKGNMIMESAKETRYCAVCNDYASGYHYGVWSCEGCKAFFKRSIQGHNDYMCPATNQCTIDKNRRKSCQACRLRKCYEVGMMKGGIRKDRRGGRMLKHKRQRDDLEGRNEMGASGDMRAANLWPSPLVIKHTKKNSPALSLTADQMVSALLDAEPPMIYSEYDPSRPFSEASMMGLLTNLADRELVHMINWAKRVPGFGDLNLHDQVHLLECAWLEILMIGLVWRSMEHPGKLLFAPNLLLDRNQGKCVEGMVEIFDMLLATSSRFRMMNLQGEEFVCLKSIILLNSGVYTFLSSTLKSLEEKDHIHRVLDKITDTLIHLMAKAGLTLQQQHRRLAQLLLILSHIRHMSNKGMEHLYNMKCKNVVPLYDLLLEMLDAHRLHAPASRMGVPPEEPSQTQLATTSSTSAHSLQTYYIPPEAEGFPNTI
# Protocol: NVS_NR_mERa is a biochemical, single-readout assay that uses extracted gene-proteins in a cell-free assay. Measurements were taken 18 hours after chemical dosing in a 96-well plate.NVS_NR_mERa is one of one assay component(s) measured or calculated from the NVS_NR_mERa assay. It is designed to make measurements of radioligand binding, a form of binding reporter, as detected with scintillation counting signals by Filter-based radiodetection technology.Data from the assay component NVS_NR_mERa was analyzed into 1 assay endpoint. This assay endpoint, NVS_NR_mERa, was analyzed in the positive analysis fitting direction relative to DMSO as the negative control and baseline of activity. Using a type of binding reporter, loss-of-signal activity can be used to understand changes in the binding as they relate to the gene Esr1. Furthermore, this assay endpoint can be referred to as a primary readout, because the performed assay has only produced 1 assay endpoint. To generalize the intended target to other relatable targets, this assay endpoint is annotated to the nuclear receptor intended target family, where the subfamily is steroidal.
# (§1) Binding assays used specific radioligands (tritiated, iodinated) with non-radioactive competitive displacement ligands in agonist or antagonist protocols (as indicated) and various reference compounds and inhibitors to titrate specific binding to receptors and transporters. Most enzyme assays (CYPs, kinases, phosphatases, proteases, HDACs) used recombinant protein and specific substrates (fluorescence mostly, some colorimetric and radioactive) and inhibitors, followed by a biochemical separation of substrate and product. All assays for the biochemical HTS were initially run in duplicate at a single concentration (10 uM for CYP450 assays and 25 uM for all others). […] Each assay was run with positive and negative controls, and concurrent controls on every plate. The follow-up (secondary) screen tested active chemical-pairs in concentration series, as well as a few additional assays not tested in the primary screen, some selected negative inactives, and several cases re-run in the concentration series for confirmatory purposes.
# [2] = target: Estrogen receptor (Homo sapiens) (UniProt P03372); experiment: OT_ERa_GFPERaERE_0120: Odyssey Thera (OT) 2-hour HeLa Transcription Induction Assay for Estrogen Receptor (AID 2283382)
# Estrogen receptor (Homo sapiens), sequence (P03372 whole entry, looked up): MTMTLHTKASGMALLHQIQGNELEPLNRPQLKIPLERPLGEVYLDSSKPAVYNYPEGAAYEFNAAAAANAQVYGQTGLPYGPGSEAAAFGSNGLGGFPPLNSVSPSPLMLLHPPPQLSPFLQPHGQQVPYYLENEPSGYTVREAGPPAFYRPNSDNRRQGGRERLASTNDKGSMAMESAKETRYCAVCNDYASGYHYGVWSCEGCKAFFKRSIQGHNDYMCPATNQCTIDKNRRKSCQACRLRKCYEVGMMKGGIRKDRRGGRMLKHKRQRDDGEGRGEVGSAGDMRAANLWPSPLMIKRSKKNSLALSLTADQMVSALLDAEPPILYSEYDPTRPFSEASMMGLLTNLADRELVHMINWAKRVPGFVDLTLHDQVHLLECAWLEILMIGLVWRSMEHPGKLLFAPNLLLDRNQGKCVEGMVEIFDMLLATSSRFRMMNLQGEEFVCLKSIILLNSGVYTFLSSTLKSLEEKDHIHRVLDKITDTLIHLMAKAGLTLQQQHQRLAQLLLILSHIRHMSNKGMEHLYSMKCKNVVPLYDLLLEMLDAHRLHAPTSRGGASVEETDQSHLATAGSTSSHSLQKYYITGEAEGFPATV
# In short: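 HeLa cells were dosed for 2 h, then GFP reporter induction was quantified by fluorescence microscopy with high-content image analysis. Gain of signal fitted against DMSO baseline.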
# [3] = target: Retinoic acid receptor RXR-alpha (Homo sapiens) (UniProt P19793); experiment: OT_NURR1_NURR1RXRa_1440: Odyssey Thera (OT) 24-hour HEK293T Protein Complementation Assay for Nurr1/retinoid X receptor (RXR) (AID 2283386)
# Retinoic acid receptor RXR-alpha (Homo sapiens), sequence (P19793 whole entry, looked up, the tested form may be a part): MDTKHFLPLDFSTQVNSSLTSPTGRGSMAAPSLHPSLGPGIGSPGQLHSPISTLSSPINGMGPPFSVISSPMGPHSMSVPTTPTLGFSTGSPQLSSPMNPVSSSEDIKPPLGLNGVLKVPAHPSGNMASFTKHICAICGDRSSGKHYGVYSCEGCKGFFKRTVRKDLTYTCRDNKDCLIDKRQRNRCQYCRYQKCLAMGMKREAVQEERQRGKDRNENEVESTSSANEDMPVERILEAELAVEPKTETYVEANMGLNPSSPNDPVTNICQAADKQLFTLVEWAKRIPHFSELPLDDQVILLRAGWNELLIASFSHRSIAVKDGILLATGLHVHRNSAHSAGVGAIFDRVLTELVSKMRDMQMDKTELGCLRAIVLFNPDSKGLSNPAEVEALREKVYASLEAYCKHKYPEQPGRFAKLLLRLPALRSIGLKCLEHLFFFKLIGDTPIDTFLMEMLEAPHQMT
# In short: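 HEK293T protein-fragment complementation of Nurr1 and RXRα fused to reporter fragments; compounds 24 h. Fluorescence gain from reconstituted reporter fitted versus DMSO.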
# [4] = target: human Norepinephrine Transporter (NET), SLC6A2 (gene 6530) (UniProt P23975); experiment: NVS_TR_hNET: NovaScreen (NVS) Transporter Assay for human Norepinephrine Transporter (NET) (AID 2283377);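 as to AC50: displacement of radioligand from human NET seen as loss of scintillation signal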
# human Norepinephrine Transporter (NET), SLC6A2 (gene 6530), sequence (P23975 whole entry, looked up): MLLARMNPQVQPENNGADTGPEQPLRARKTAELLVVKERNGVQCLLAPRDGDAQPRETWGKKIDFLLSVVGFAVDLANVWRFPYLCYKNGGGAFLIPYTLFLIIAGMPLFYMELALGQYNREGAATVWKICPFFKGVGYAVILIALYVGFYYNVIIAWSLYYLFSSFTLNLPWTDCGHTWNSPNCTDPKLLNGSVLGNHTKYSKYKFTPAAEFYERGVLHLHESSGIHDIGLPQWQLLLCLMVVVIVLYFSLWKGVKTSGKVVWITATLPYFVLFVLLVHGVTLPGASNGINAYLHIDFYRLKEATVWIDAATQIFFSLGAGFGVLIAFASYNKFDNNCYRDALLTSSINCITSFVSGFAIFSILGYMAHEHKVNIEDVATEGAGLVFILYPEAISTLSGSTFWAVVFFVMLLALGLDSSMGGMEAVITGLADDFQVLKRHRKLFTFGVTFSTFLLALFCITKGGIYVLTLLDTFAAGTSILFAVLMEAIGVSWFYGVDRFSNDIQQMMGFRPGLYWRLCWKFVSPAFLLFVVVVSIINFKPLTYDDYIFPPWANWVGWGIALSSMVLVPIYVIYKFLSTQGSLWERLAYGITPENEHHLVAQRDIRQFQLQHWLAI
# In short: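 Cell-free radioligand binding using CHO-derived membrane protein expressing human NET, read by filter scintillation counting 1 h after dosing; loss of signal vs DMSO. Initial duplicate screen at 25 uM, actives retested in concentration series.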
# [5] = target: Bile acid receptor (Homo sapiens) (UniProt Q96RI1); experiment: OT_FXR_FXRSRC1_0480: Odyssey Thera (OT) 8-hour HEK293T Protein-Complementation Assay for Farnesoid X receptor/SRC-1 Co-activator (AID 2283383)
# Bile acid receptor (Homo sapiens), sequence (Q96RI1 whole entry, looked up, the tested form may be a part): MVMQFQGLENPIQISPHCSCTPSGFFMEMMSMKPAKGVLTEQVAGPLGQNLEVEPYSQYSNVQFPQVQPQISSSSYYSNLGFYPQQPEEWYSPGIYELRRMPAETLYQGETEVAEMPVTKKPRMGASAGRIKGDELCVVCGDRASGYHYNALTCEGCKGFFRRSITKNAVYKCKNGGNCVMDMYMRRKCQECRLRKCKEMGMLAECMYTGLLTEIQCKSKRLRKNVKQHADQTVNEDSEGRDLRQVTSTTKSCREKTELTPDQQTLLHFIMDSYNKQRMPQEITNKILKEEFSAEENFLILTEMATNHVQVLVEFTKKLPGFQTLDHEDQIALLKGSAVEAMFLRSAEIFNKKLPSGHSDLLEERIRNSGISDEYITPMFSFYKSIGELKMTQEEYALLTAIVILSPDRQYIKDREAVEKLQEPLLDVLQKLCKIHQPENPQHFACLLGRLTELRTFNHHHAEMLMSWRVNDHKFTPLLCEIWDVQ
# In short: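 HEK293T protein-fragment complementation assay: FXR and SRC-1 coactivator are fused to reporter fragments, and their interaction restores a fluorescent reporter. Readout was taken 8 h after dosing, with gain of signal fit relative to DMSO.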
# [6] = target: Retinoic acid receptor RXR-alpha (Homo sapiens) (UniProt P19793); experiment: OT_NURR1_NURR1RXRa_0480: Odyssey Thera (OT) 8-hour HEK293T Protein Complementation Assay for Nurr1/retinoid X receptor (RXR) (AID 2283385)
# In short: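 HEK293T cells expressing Nurr1 and RXRα fused to reporter fragments (protein-fragment complementation); fluorescence measured 8 h after dosing. Gain of signal fitted relative to DMSO.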
# [7] = target: Agonist Androgen Response Element (ARE), AR (gene 367) (UniProt P10275); experiment: OT_AR_ARELUC_AG_1440: Odyssey Thera (OT) 24-hour CHO-K1 Luciferase Assay for Agonist Androgen Response Element (ARE) (AID 2283379)
# Agonist Androgen Response Element (ARE), AR (gene 367), sequence (P10275 whole entry, looked up): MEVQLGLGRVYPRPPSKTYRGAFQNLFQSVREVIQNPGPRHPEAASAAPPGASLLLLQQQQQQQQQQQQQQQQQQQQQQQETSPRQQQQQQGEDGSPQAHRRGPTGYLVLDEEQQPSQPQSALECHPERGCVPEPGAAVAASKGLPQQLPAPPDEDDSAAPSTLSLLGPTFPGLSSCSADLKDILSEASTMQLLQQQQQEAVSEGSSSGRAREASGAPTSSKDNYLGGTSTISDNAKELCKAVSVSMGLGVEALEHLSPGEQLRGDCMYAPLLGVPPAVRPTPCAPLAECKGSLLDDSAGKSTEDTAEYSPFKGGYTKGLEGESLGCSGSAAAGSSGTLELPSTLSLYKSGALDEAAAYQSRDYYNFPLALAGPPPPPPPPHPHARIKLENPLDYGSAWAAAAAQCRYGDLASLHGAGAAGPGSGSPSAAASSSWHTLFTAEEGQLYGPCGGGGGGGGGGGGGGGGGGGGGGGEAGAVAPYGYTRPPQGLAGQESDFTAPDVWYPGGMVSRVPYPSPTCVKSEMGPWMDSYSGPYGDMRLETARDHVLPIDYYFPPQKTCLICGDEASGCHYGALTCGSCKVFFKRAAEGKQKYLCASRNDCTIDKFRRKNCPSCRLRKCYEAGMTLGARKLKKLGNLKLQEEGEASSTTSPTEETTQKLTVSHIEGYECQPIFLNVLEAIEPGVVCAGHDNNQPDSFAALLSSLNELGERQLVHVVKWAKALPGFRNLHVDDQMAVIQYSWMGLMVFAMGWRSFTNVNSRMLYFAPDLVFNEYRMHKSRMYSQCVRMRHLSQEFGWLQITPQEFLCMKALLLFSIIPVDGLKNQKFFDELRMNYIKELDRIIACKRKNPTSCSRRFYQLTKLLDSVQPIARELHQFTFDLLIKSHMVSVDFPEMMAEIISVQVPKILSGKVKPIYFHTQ
# In short: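 CHO-K1 cells carrying an ARE-driven luciferase reporter were exposed to compounds for 24 h. Luminescence was then read after adding a D-luciferin/ATP mix, and activity was scored as a gain in signal over DMSO vehicle.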
# [8] = target: Estrogen receptor beta (Homo sapiens) (UniProt Q92731); experiment: OT_ER_ERbERb_1440: Odyssey Thera (OT) 24-hour HEK293T Protein-Complementation Assay for Estrogen Receptor-beta/-beta Homodimer (AID 2283380);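 also: scored as signal increase over DMSO baseline for both agonists and antagonists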
# Estrogen receptor beta (Homo sapiens), sequence (Q92731 whole entry, looked up, the tested form may be a part): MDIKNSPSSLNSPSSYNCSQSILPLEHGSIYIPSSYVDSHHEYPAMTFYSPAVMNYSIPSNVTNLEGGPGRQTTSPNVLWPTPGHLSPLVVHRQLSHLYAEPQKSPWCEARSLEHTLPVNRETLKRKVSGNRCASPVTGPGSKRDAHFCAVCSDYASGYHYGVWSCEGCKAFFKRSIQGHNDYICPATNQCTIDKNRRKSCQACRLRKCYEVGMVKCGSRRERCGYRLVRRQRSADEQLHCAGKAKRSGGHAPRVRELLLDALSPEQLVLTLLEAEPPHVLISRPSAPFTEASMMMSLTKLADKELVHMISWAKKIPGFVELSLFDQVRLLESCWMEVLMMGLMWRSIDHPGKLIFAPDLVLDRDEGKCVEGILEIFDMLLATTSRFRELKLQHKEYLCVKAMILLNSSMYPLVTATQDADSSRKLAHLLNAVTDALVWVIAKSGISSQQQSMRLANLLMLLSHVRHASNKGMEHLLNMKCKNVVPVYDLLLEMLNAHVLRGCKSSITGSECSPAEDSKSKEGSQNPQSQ
# In short: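 HEK293T cells stably expressing ER beta LBD (aa 310-547) homodimer fragment-complementation reporter, dosed 24 h. Cells formaldehyde-fixed, Draq5-stained; gain in nuclear (agonist) or nuclear plus cytoplasmic (antagonist) fluorescence versus DMSO read by laser scanning cytometry.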
# [9] = target: Norway rat Vesicular Monoamine Transporter (VMAT2), neurotransmitter transporter, Slc18a2 (gene 25549) (UniProt Q01827); experiment: NVS_TR_rVMAT2: NovaScreen (NVS) Transporter Assay for Norway rat Vesicular Monoamine Transporter (VMAT2), neurotransmitter transporter (AID 2283376);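 also: actives lower the bound radioligand signal below the DMSO level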
# Norway rat Vesicular Monoamine Transporter (VMAT2), neurotransmitter transporter, Slc18a2 (gene 25549), sequence (Q01827 whole entry, looked up): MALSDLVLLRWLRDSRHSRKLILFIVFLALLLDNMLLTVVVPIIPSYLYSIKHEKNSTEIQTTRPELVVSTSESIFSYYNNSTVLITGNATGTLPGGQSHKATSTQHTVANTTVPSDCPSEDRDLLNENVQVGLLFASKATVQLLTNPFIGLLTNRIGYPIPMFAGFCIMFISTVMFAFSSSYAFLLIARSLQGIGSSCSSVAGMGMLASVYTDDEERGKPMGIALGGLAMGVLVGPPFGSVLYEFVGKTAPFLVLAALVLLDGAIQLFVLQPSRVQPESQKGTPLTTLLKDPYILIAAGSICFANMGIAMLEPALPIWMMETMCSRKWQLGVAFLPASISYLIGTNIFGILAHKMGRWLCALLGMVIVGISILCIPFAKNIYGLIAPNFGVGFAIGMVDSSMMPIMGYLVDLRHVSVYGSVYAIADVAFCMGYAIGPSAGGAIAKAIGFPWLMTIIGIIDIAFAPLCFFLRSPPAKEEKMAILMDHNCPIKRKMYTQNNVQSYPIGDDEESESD
# Protocol: (§2) NVS_TR_rVMAT2 is a biochemical, single-readout assay that uses extracted gene-proteins from Rat forebrain in a tissue-based cell-free assay. Measurements were taken 1 hour after chemical dosing in a 96-well plate.NVS_TR_rVMAT2 is one of one assay component(s) measured or calculated from the NVS_TR_rVMAT2 assay. It is designed to make measurements of radioligand binding, a form of binding reporter, as detected with scintillation counting signals by Filter-based radiodetection technology.Data from the assay component NVS_TR_rVMAT2 was analyzed into 1 assay endpoint. This assay endpoint, NVS_TR_rVMAT2, was analyzed in the positive analysis fitting direction relative to DMSO as the negative control and baseline of activity. Using a type of binding reporter, loss-of-signal activity can be used to understand changes in the binding as they relate to the gene Slc18a2. Furthermore, this assay endpoint can be referred to as a primary readout, because the performed assay has only produced 1 assay endpoint. To generalize the intended target to other relatable targets, this assay endpoint is annotated to the transporter intended target family, where the subfamily is vesicular transporter.
# as §1
# [10] = target: rat Serotonin Transporter (SERT), Slc6a4 (gene 25553) (UniProt P31652); experiment: NVS_TR_rSERT: NovaScreen (NVS) Transporter Assay for rat Serotonin Transporter (SERT) (AID 2283375)
# Protocol: as §2, with “NVS_TR_rSERT” for “NVS_TR_rVMAT2”, “forebrain membranes” for “forebrain”, “plate.NVS_TR_rSERT” for “plate.NVS_TR_rVMAT2”, “NVS_TR_rSERT,” for “NVS_TR_rVMAT2,”, “Slc6a4.” for “Slc18a2.”, “neurotransmitter” for “vesicular”
# as §1
structure (smiles),measurement,setting,value
CCCCCCCCn1sccc1=O,outcome,[1],inactive
same,outcome,[2],inactive
same,AC50,[3],12 µM (active)
ClC1=C(Cl)[C@]2(Cl)[C@H]3[C@H]([C@@H]4C=C[C@H]3C4)[C@@]1(Cl)C2(Cl)Cl,outcome,[1],inactive
same,outcome,[2],inactive
Cc1cccc(N)c1N,AC50,[4],5.57 µM (active)
same,AC50,[5],42.8 µM (active)
same,AC50,[6],33.9 µM (active)
same,outcome,[6],inactive
same,outcome,[3],inactive
Nc1ccc(Cl)cc1N,AC50,[4],38.9 µM (active)
same,outcome,[7],inactive
same,AC50,[5],35.3 µM (active)
same,AC50,[6],39.2 µM (active)
same,outcome,[6],inactive
same,AC50,[3],31.3 µM (active)
same,outcome,[3],inactive
COP(=S)(OC)SCN1C(=O)c2ccccc2C1=O,AC50,[4],2.04 µM (active)
same,outcome,[8],inactive
same,outcome,[5],inactive
same,outcome,[6],inactive
CC(C)(C)C(O)(CCc1ccc(Cl)cc1)Cn1cncn1 (stereo unspecified),AC50,[4],14.3 µM (active)
same,outcome,[6],inactive
same,outcome,[3],inactive
CC(C)(C)OOC(=O)c1ccccc1,outcome,[4],inactive
CCCCOC(=O)c1ccccc1C(=O)OCc1ccccc1,outcome,[9],inactive
same,outcome,[6],inactive
same,outcome,[3],inactive
Cc1ccc(N)c(N)c1,AC50,[4],16.4 µM (active)
same,outcome,[6],inactive
same,outcome,[3],inactive
O=[N+]([O-])C(Br)(CO)CO,outcome,[4],inactive
same,outcome,[3],inactive
CCCCCCCCOC(=O)c1ccc(C(=O)OCCCCCCCC)c(C(=O)OCCCCCCCC)c1,outcome,[9],inactive
same,outcome,[5],inactive
same,outcome,[3],inactive
[Cl-].[Cl-].[Hg+2],AC50,[10],25 µM (active)
same,AC50,[4],0.372 µM (active)
same,outcome,[8],inactive
same,AC50,[2],21.5 µM (active)
same,AC50,[3],11.4 µM (active)
CCC(C)c1ccc(O)cc1 (stereo unspecified),outcome,[9],inactive
same,AC50,[4],9.53 µM (active)
same,outcome,[5],inactive
same,outcome,[6],inactive
same,outcome,[3],inactive
Oc1ccc2ccc3cccc4ccc1c2c34,AC50,[8],12 µM (active)
same,outcome,[6],inactive
same,AC50,[3],9.46 µM (active)
same,outcome,[3],inactive
Nc1cc(Cl)cc(C(=O)O)c1Cl,outcome,[8],inactive
CO[C@@H]1[C@H](OC(=O)NC(=O)CCl)CC[C@]2(CO2)[C@H]1[C@@]1(C)O[C@@H]1CC=C(C)C,outcome,[7],inactive
same,outcome,[2],inactive
same,outcome,[6],inactive
[O-][Cl+]O,outcome,[2],inactive
O=[N+]([O-])c1ccc(Oc2ccc(Cl)cc2Cl)cc1,outcome,[8],inactive
same,AC50,[6],75.3 µM (active)
same,outcome,[6],inactive
same,outcome,[3],inactive
COc1cc(C=O)cc2c1[C@H](COC(N)=O)[C@]1(OC(C)=O)ON2C[C@H]2[C@@H]1N2C(C)=O,outcome,[2],inactive
CCC12COCN1COC2,outcome,[2],inactive
same,outcome,[6],inactive
same,outcome,[3],inactive
Clc1ccc(C(c2ccc(Cl)cc2)C(Cl)Cl)cc1,AC50,[2],12 µM (active)
same,AC50,[6],92.4 µM (active)
same,AC50,[3],80.9 µM (active)
